# In PubChem BioAssay AID588778 (Southern Research Institute, 2011):
# The campaign covered roughly 10,000 compounds. Fewer than 10 were called active. No rule for the calls is given here. A selection follows.
# Assay: Vibrio cholerae motility inhibitors, OD read-out (AID 588778)
# Details: stronger effect = higher value
# [1] = measured here: bacterial viability at 10 ug/mL
Structure (SMILES),inhibition (concentration not given here),inhibition [1]
Cc1c(NC(=O)c2nn3c(C(F)(F)F)c4c(nc3c2Cl)-c2ccccc2CC4)c(=O)n(-c2ccccc2)n1C,-11.3% (inactive),-0.51%
S=C1NC(C23CC4CC(CC(C4)C2)C3)=CC(c2ccc(Cl)cc2)N1 (configuration not stated),-6.78% (inactive),-4.13%
CC(C)CC(C(=O)Oc1ccc2c3c(c(=O)oc2c1)CCC3)N1C(=O)c2ccccc2C1=O (configuration not stated),6.55% (inactive),-2.25%
CCC(=O)OCC12COC3c4ccccc4OC(C)(CC1C)C3C2C (configuration not stated),-16.5% (inactive),-10.6%
CCOC(=O)c1ccc(NC(=O)COc2ccc3oc(=O)cc(C)c3c2)cc1,-17.2% (inactive),-0.82%
Cc1ccccc1C(=O)N1CCN(c2nc(N3CCCC3)nc(N3CCCC3)n2)CC1,-0.47% (inactive),0.25%
O=C(Cc1c(F)cccc1Cl)NCc1ccc2c(c1)OCO2,40% (inactive),7.78%
O=C(CSc1nnnn1-c1ccccc1)c1cc2ccccc2oc1=O,3.97% (inactive),-4.29%
COCCSc1nnc(NC(=O)Cc2c(F)cccc2Cl)s1,-2.92% (inactive),-1.31%
O=C(NC(=O)c1ccccc1)Nc1ccc(Br)cc1,-16.2% (inactive),-9.72%
COc1c(C)cc(Br)cc1C(=O)NC(=S)Nc1nc(C)cc(C)n1,-16.1% (inactive),-11.8%
CCCCC(=O)Nc1ccc(NC(=O)C(Cl)(Cl)Cl)cc1OC,3.09% (inactive),-3.52%
O=C(CCOc1ccccc1)Nc1ccc(Br)cc1,-9.09% (inactive),-6.95%
O=C(NCc1ccc(-c2nc3ccccc3s2)cc1)c1ccc(Br)o1,1.75% (inactive),9.78%
Cc1ccc(S(=O)(=O)Nc2cc(Sc3nnnn3-c3ccccc3)c(O)c3ccccc23)cc1,15.9% (inactive),1.17%
COC(=O)C1=C(C)NC(C)=C(C(=O)OC)C1c1sccc1C,20.1% (inactive),-0.13%
CC(=O)CSc1nnc(-c2cccnc2)o1,-0.39% (inactive),0.24%
O=C(O)C(Cc1ccccc1)N1C(=O)/C(=C/c2ccc([N+](=O)[O-])cc2)SC1=S (configuration not stated),8.42% (inactive),1.4%
CCOC(=O)c1c(NC(=O)Nc2ccccc2C)sc2c1CC(C)(C)OC2,9.16% (inactive),24.8%
COc1ccc(OC)c(C(=O)CCC(=O)Nc2cccc(C(F)(F)F)c2)c1,-4.82% (inactive),3.82%
CCOC(=O)C1(NC(=S)N(CC)CC)Sc2cc(C)ccc2NC1=O (configuration not stated),12.1% (inactive),13.5%
CCN(CC)c1ccc(CNC(C)C(O)c2ccccc2)cc1 (configuration not stated),19.9% (inactive),5.6%

Structure (SMILES),inhibition (concentration not given here),inhibition [1]
c1ccc2nc3c(nc2c1)CCc1nonc1-3,0.045% (inactive),-1.06%
CCOC(=O)c1ccc(CNC(=O)CCC(=O)O)cc1,2.35% (inactive),-10.3%
O=C(CCC(=O)Nc1ccccc1Cl)NNC(=O)Nc1ccc(F)cc1F,-13.9% (inactive),-8.28%
O=C(c1c(F)cccc1F)N1CCN(C(c2ccccc2)c2ccccc2)CC1,11.9% (inactive),-2.62%
O=C(NC(=S)NNC(=O)c1cnccn1)c1ccc(F)cc1,17.5% (inactive),4.07%
CCSc1nnc(NC(=O)c2ccc(Br)s2)s1,-21.3% (inactive),-10.2%
O=C(O)CCc1ccc(-c2cccs2)n1-c1cc(Cl)ccc1Cl,5.81% (inactive),-0.02%
CCc1ccccc1OCCCCn1c2ccccc2c2ccccc21,-30.3% (inactive),-15.4%
COCCSc1ccccc1C(=O)NCc1ccc(S(N)(=O)=O)cc1,4.8% (inactive),5.23%
CCCC(=O)N1CCN(c2ccc(NC(=O)COc3ccc(C)c(C)c3)cc2Cl)CC1,10.7% (inactive),4.97%
O=C(Nc1nnc(C(F)(F)F)s1)C(Sc1ccccc1)c1ccccc1 (configuration not stated),-9.96% (inactive),-4.95%
O=C(Cc1ccccc1Cl)c1ccc(O)c(O)c1O,12.7% (inactive),2.63%
COc1cc(OC)c(NC(=O)c2csc3ccccc23)cc1Cl,4.43% (inactive),1.11%
COC(C(=O)Nc1cc([N+](=O)[O-])ccc1C)c1ccccc1 (configuration not stated),3.61% (inactive),-3.16%
O=C(OCc1ccccc1F)c1ccc([N+](=O)[O-])cc1Cl,45.5% (inactive),18.5%
Cn1ncc(C#N)c1NC(=O)C1CC(c2c(F)cccc2Cl)=NO1 (configuration not stated),15.8% (inactive),10.8%
Cn1nc([N+](=O)[O-])nc1Sc1nnc(-c2cccnc2)o1,44.4% (inactive),15.6%
COc1cc2c(NCc3ccccc3)cc(O)c(CC(=O)Nc3ccc(Cl)cc3)c2cc1OC,8.57% (inactive),1.46%
Cc1ccc(-c2c(C(=O)NNC(=S)NCC3CCCO3)csc2C)cc1 (configuration not stated),17.3% (inactive),-2.95%
Cc1ccccc1NC(=S)NC1CCCC1,-3.76% (inactive),-1.53%
O=C(CSc1nc2ccccc2s1)NNC(=S)Nc1ccc(F)c(Cl)c1,47.6% (inactive),18.2%
Cc1ccc2c(c1)C(=O)C(=O)N2,26.8% (inactive),12.9%

Structure (SMILES),inhibition (concentration not given here),inhibition [1]
Cc1nc(Oc2ccc3c(c2)OCO3)c2cc(-c3ccccc3)sc2n1,6.33% (inactive),0.3%
Cc1ccc2cccc(OCc3nnc(-c4ccccc4)o3)c2n1,14.5% (inactive),-1.8%
COC(=O)c1ccc2ccn(CC(N)=O)c2c1,8.78% (inactive),7.37%
COc1cccc(/C=C/C2=NN(c3ccc(Cl)c(Cl)c3)C(c3cccc(OC)c3OC)C2)c1OC (configuration not stated),26.7% (inactive),13.6%
Cc1ccccc1NC(=O)NC1CCS(=O)(=O)C1 (configuration not stated),-0.46% (inactive),-4.02%
C=CCOc1cccc(CNc2ccc3[nH]c(=O)[nH]c3c2)c1,33.7% (inactive),18.3%
Cc1ccc2nc(-c3cccnc3)cc(C(=O)Nc3ccc4c(C)cc(=O)oc4c3)c2c1,-7.04% (inactive),9.26%
O=C(O)Cc1ccc(NC(=O)c2cccnc2C(=O)O)cc1,-4.82% (inactive),-2.46%
Cc1ccc(NC(=O)c2ccccc2NC(=O)Cc2ccc(Cl)cc2)cc1C,11.1% (inactive),19.3%
O=C1C(c2ccccn2)=C(O)c2ccccc21,14.8% (inactive),4.31%
O=C(NCCSCc1ccco1)Nc1ccccc1,22.3% (inactive),0.29%
O=C(CSCc1ccc([N+](=O)[O-])cc1)N1CCN(c2cccc(Cl)c2)CC1,-5.85% (inactive),-3.47%
Cc1cc2[nH]c(=S)n(Cc3ccccc3Cl)c2cc1C,-26.6% (inactive),-12.9%
O=C(NC(=O)C(Cl)(Cl)Cl)NC1CCCC1,-16.4% (inactive),3.96%
O=C(NC(=S)Nc1ccccc1C(=O)NC1CCCCC1)c1ccco1,3.43% (inactive),7.92%
CCn1ccc(C(=O)Nc2ccc(C(F)(F)F)cc2Cl)n1,-7.69% (inactive),-1.52%
Cc1cc(N2C(=O)CC(Cc3ccc(Cl)cc3)C2=O)no1 (configuration not stated),1.86% (inactive),-6.9%
O=C(CC(NC(=S)Nc1ccccc1)c1ccccc1)c1ccccc1 (configuration not stated),15.4% (inactive),5.66%
CC(C)C(C(=O)O)c1ccc([N+](=O)[O-])cc1 (configuration not stated),6.16% (inactive),-2.35%
COc1ccc([N+](=O)[O-])cc1CSc1ccccn1,-1.69% (inactive),-0.75%
CC(C)CNC(=S)NNC(=O)CC(C)O (configuration not stated),52.6% (inactive),22.3%
CSCCC(C(=O)O)n1c(-c2ccc3ccccc3n2)n[nH]c1=S (configuration not stated),-9.7% (inactive),-4.1%

Structure (SMILES),inhibition (concentration not given here),inhibition [1]
Cc1ccc(C(C)C)c(OCCSc2nc3ccccc3n2CC(O)CO)c1 (configuration not stated),6.25% (inactive),-5.04%
O=C(O)CCn1c2ccccc2c2ccccc21,15.5% (inactive),-1.8%
COc1ccc(NC(=O)c2cc(S(=O)(=O)N3CCOCC3)c(Cl)cc2Cl)c([N+](=O)[O-])c1,-16.3% (inactive),-8.39%
O=C(NCc1ccc(Cl)c(Cl)c1)c1ccc(Br)o1,20.3% (inactive),4.03%
COc1ccc2cnn(-c3ccccc3)c(=O)c2c1OC,12% (inactive),4.55%
CCOc1cc(C(=S)N2CC(C)OC(C)C2)cc(I)c1OCC(=O)N1CCCC1 (configuration not stated),11% (inactive),5.69%
CC(C)(O)C#Cc1ccc(C(=O)NC2CCCCC2)cc1,12.9% (inactive),20.2%
Cc1cc(=O)[nH]c2c1cnn2Cc1ccccc1,49.6% (inactive),17.8%
Cc1c(NC(=O)C2CC(c3c(F)cccc3Cl)=NO2)c(=O)n(-c2ccccc2)n1C (configuration not stated),0.12% (inactive),-4.39%
CC1(C(=O)NN2CCOCC2)CC1(Cl)Cl (configuration not stated),1.9% (inactive),-3.31%
CC(=O)c1cccc(NC(=O)C2CC(=O)N(Cc3ccccc3)C2)c1 (configuration not stated),-14% (inactive),-3.46%
C#CCOc1c(Br)cc(/C=C/[N+](=O)[O-])cc1OC,33.7% (inactive),7.02%
COc1ccc(C(=O)NCc2ccoc2C(=O)O)cc1,16.5% (inactive),8.04%
O=C(Cn1cnc2ccccc2c1=O)c1ccc(Br)cc1,-17.8% (inactive),-8.61%
Cc1cc(C)n2nc(Cc3ccccc3)c(-c3cccc4ccccc34)c2n1,0.73% (inactive),8.65%
O=CN1Cc2ccccc2-c2ccccc2C1,6.8% (inactive),3.25%
O=C(CNC(=S)NC(=O)c1ccc(F)cc1)c1ccccc1,-64% (inactive),-21.1%
O=C(c1ccccc1Oc1ccc(C(F)(F)F)cc1[N+](=O)[O-])N1CCOCC1,-15.4% (inactive),-2.04%
CN1CCN(C(=O)c2ccccc2NC(=O)Nc2ccccc2)CC1,15.9% (inactive),1.65%
COc1cccc(/C=C(\C#N)c2ccccc2)c1OC(C)C,22.8% (inactive),-2.34%
